RORgamma inh: ROR gamma (mouse) transcription inhibition; P51450; Drosophila S2 Gal4-RORgamma UAS-luciferase reporter, 20 h; Potency, µM (highest dose often 53.6 µM), usual class: inhibitors; hit rate 5.4% among 310,000; AID 2551; also: nearly all actives have a fitted effect of over 60% in size
Target sequence (P51450 whole entry, looked up, the tested form may be a part): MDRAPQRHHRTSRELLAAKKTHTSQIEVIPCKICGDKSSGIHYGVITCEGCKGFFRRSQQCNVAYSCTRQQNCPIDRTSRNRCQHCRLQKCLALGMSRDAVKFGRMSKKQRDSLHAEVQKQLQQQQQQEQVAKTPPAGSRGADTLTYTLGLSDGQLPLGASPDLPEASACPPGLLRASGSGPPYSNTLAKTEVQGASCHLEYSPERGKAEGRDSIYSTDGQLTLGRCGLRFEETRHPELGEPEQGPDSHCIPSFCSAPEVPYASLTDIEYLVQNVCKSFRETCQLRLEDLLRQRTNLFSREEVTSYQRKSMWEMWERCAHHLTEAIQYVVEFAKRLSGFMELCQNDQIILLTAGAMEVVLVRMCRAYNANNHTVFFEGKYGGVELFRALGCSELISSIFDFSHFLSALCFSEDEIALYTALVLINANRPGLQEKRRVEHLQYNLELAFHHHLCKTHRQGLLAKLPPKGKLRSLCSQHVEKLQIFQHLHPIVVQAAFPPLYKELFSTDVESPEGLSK
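ROR gamma transcriptional activity was tracked as Gal4-UAS luciferase output in stably transfected Drosophila Schneider cells, with compound added 1 hr before 700 uM copper sulfate induction and a 20 hr ambient-temperature incubation.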
IL1B secr inh: inhibitors of inflammasome signaling (IL-1 beta secretion). THP-1 LPS/ATP IL-1B secretion, AlphaLISA, 16 h; stronger effect = lower value. activity change, % at 57.5 µM. hit rate 4.7% among 360,000; in the data active = activity change below about -50%; inconclusive = mostly about -30% to -49%
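Secreted IL-1B measured by AlphaLISA bead assay after 16 h compound exposure of THP-1 cells; compounds (final up to 57.5 uM) added 1 h before LPS (250 ng/mL) and ATP (1.25 mM) stimulation; lower signal means less secretion.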
SW480 rereplic: induces DNA re-replication in SW480 colon adenocarcinoma cells; SW480 DNA re-replication, Hoechst DNA content imaging, 48 h; Potency, µM (highest dose often 46.1 µM), actives largely listed as activators; hit rate 1.8% among 340,000; AID 624297; also: nearly all actives have a fitted effect of over 55% in size
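Quantitative HTS format with DMSO vehicle controls; 48 hr drug incubation at 37 C, then 40 min Hoechst staining and scanning imager measurement at 405 nm excitation.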
MCF10A rerep: DNA re-replication induction in MCF 10a cells; MCF 10A DNA re-replication, Hoechst nuclear intensity, 48 h; Potency, µM (doses to about 46.1 µM), most hits filed as activators; hit rate 2.9% among 350,000; AID 624296; also: nearly all actives have a fitted effect of over 50% in size
VP16 counter: counter-screen for ROR gamma inhibitors: Gal4-VP16 reporter. Drosophila S2 Gal4-VP16 UAS-luciferase, luminescence, 20 h. Potency, µM (highest dose often 53.6 µM), hits mostly inhibitors. hit rate 3.5% among 310,000. AID 2546;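 also: Gal4-VP16 expression switched on by copper sulfate through the metallothionein promoter; nearly all actives have a fitted effect of over 50% in size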
Large screens that a line does not name were inactive. A selection: hits, their analogues and other compounds. The true share with any hit is near 11%. Unless noted, calls follow the shape of the dose curve; as a rule, active = well fitted curve in the direction sought with a large enough effect; inconclusive = small, poorly fitted or top-dose-only effect, or another doubt; inactive = no such curve, though single readings can be large; an effect the other way counts as inactive or inconclusive.

COCC1CCN(C(=O)c2cc(COc3ccc4ncccc4c3)on2)CC1	RORgamma inh inconclusive, VP16 counter 6.31µM
Clc1cc(Cl)cc(C2=N[C@@H](Cc3ccccc3)CO2)c1	none (no result: IL1B secr inh, SW480 rereplic, MCF10A rerep)
N#Cc1c(N)n(-c2cccc(C(=O)O)c2)c2nc3ccccc3nc12	SW480 rereplic inconclusive, MCF10A rerep 21µM
CCC(c1nnnn1C1CCCCC1)N(Cc1ccco1)Cc1cc2ccc(OC)cc2[nH]c1=O (configuration not stated)	IL1B secr inh -58, SW480 rereplic inconclusive, MCF10A rerep inconclusive
COc1ccc(CCn2c(N)c(C(=O)NCc3ccco3)c3nc4ccccc4nc32)cc1	RORgamma inh inconclusive, IL1B secr inh -86, SW480 rereplic inconclusive, MCF10A rerep inconclusive, VP16 counter inconclusive
CC(C)C(c1nnnn1C(C)(C)C)N1CCOCC1 (configuration not stated)	none
O=C(O)CCC(=O)NNC(=O)c1cccc(Br)c1	none
c1csc(C2Nc3ccccc3-c3nc4ccccc4n32)c1 (configuration not stated)	IL1B secr inh inconclusive, MCF10A rerep inconclusive
CCCc1ccc(-c2ccc(/C=C/C(=O)O)cc2)nc1	RORgamma inh 0.16µM, VP16 counter inconclusive
Cc1nnsc1S(=O)c1ccc(F)cc1 (configuration not stated)	IL1B secr inh -50.3
C=C(C)CSc1cc(C)nc2c(-c3ccccc3)c(C)nn12	RORgamma inh 11.2µM, VP16 counter inconclusive
COc1ccc(C[C@H]2CN3C(=NC[C@@H]3C(C)C)N2CCNC(=O)CCC2CCCCC2)cc1	IL1B secr inh -56, SW480 rereplic inconclusive, MCF10A rerep inconclusive
CC(C)n1ncc2c(C(=O)NCCc3ccc(F)cc3)cc(C3CC3)nc21	IL1B secr inh inconclusive, MCF10A rerep inconclusive (no result: RORgamma inh, VP16 counter)
CCN(CC)S(=O)(=O)c1ccc2nc(CCl)[nH]c2c1	IL1B secr inh -82
O=C(NCc1ccc(F)cc1)c1cc(-c2ccncc2)nc2ccccc12	none
COC(=O)c1cc(=O)n(CCc2ccccc2F)c(=Nc2ccc(F)c(Cl)c2)s1	RORgamma inh inconclusive, IL1B secr inh -101, MCF10A rerep inconclusive, VP16 counter inconclusive
C[C@@H]1CN([C@@H](C)CO)S(=O)(=O)c2ccc(-c3ccccc3)cc2O[C@@H]1CN(C)Cc1ccccc1C(=O)O	none (no result: RORgamma inh, SW480 rereplic, MCF10A rerep, VP16 counter)
CN(C)/C=N/C(=S)Nc1ccccc1	RORgamma inh 16µM
O=C(Nc1cccc(F)c1)c1cccnc1NCCc1ccccc1	IL1B secr inh -60.1, MCF10A rerep inconclusive, VP16 counter inconclusive
O=C(NN=Cc1c(O)ccc2ccccc12)c1ccncc1	MCF10A rerep inconclusive (no result: RORgamma inh, VP16 counter)
Cc1c(Cl)cccc1NC(=S)N1CCN(Cc2ccc3c(c2)OCO3)CC1	RORgamma inh 11.2µM, VP16 counter 14.1µM
CCCNc1nc(C)cc(-c2cc(-c3ccccc3)on2)n1	none
Cc1ccc2ccc(C(Nc3ccccc3)c3ccc(F)cc3)c(O)c2n1 (configuration not stated)	none (no result: RORgamma inh, SW480 rereplic, MCF10A rerep, VP16 counter)
Cc1nn(C)c(C)c1/C=C(/C(=O)C(C)C)n1cncn1	none
CCCCCCc1cc2cc(C(=O)NC)c(=N)oc2cc1O	SW480 rereplic 13µM, MCF10A rerep inconclusive
CCCCCCC1=Cc2cc(OC)c(OC)cc2C(C(C(C)=O)C(=O)OCC)O1 (configuration not stated)	none (no result: IL1B secr inh, SW480 rereplic, MCF10A rerep)
O=C1NC[C@H](CCCCN2CCN(CCc3ccc(O)cc3)C(=O)C2=O)N(CCc2ccc(O)cc2)C1=O	none (no result: RORgamma inh, SW480 rereplic, MCF10A rerep, VP16 counter)
O=C(N/N=C/c1ccccc1C(=O)O)c1ccccc1Br	none
O=C(NCCCN1CCCC1=O)c1ccc(S(=O)(=O)Nc2cccc(C(F)(F)F)c2)cc1	none (no result: RORgamma inh, VP16 counter)
CC(=O)OCCNc1cc(Sc2nc3ccccc3[nH]2)c2nonc2c1[N+](=O)[O-]	IL1B secr inh -101, SW480 rereplic inconclusive, MCF10A rerep inconclusive
CC(=O)N1CCN(S(=O)(=O)c2cccc(C(=O)OCC(=O)N(Cc3ccccc3)C(C)(C)C)c2)CC1	MCF10A rerep 7.3µM (no result: RORgamma inh, VP16 counter)
C=CCc1cccc2cc(C(=O)N3CCN(C(=O)c4ccco4)CC3)c(=O)oc12	SW480 rereplic inconclusive, MCF10A rerep 13µM
O=C(CC1C(=O)NCCN1Cc1ccc(-c2ccccc2)cc1)NCc1ccccc1 (configuration not stated)	RORgamma inh inconclusive, IL1B secr inh -56.9, VP16 counter inconclusive
N#Cc1c(-c2ccccc2)cc(C2CC2)nc1SCC(=O)c1cccs1	SW480 rereplic 9.2µM
O=C(O/N=C\c1ccc(N2CCCCC2)c([N+](=O)[O-])c1)c1ccc(Cl)cc1Cl	SW480 rereplic inconclusive
N#C/C(=C/c1ccc(N2CCCCCC2)o1)c1ccc(F)cc1	IL1B secr inh -69.5, SW480 rereplic 11.6µM, MCF10A rerep 3.26µM (no result: RORgamma inh, VP16 counter)
O=C(NCCN1C(=O)S/C(=C/c2cccnc2)C1=O)c1cccs1	IL1B secr inh inconclusive (no result: RORgamma inh, VP16 counter)
CCCCc1c(C)c(C#N)c2[nH]c3ccccc3n2c1=O	RORgamma inh inconclusive, MCF10A rerep 18µM, VP16 counter inconclusive
O=C(/C=C/c1cccc(Br)c1)NC1CCN(Cc2ccccc2)CC1	IL1B secr inh -78.1
COCCNC(=O)/C(C#N)=C/C=C/c1ccccc1	IL1B secr inh -93
C[C@@H]1NC(=O)C/C=C\[C@@H](C)[C@@H]2C=C[C@H](O)[C@@H](COC(=O)[C@H](C)NC(=O)C/C=C\[C@@H](C)[C@@H]3C=C[C@H](O)[C@@H](COC1=O)O3)O2	none (no result: IL1B secr inh, SW480 rereplic, MCF10A rerep)
Cc1nc(C)c(-c2csc(Nc3ccccn3)n2)s1	RORgamma inh inconclusive
COc1cc(-c2nccc3cc4c(cc23)OCO4)cc(OC)c1OC	SW480 rereplic 5.8µM, MCF10A rerep 15µM (no result: RORgamma inh, VP16 counter)
Cn1cccc1/C=C1\CCc2ccccc2C1=O	RORgamma inh 13µM, IL1B secr inh inconclusive
CCOC(=O)C1(CCCc2ccccc2)CCN(Cc2cnc(C)s2)CC1	IL1B secr inh -88.2, MCF10A rerep inconclusive
O=C(Cn1ncc(Cl)c(Cl)c1=O)c1ccc(Cl)cc1	RORgamma inh inconclusive, IL1B secr inh -68, SW480 rereplic inconclusive, MCF10A rerep 9.2µM
CC(O)(c1ccccc1)c1nc(-c2cccc(C#N)c2)cs1 (configuration not stated)	none (no result: RORgamma inh, SW480 rereplic, MCF10A rerep, VP16 counter)
CC(=O)c1c(N)[nH]c(-c2ccccc2)nc1=S	RORgamma inh 0.316µM, VP16 counter 0.794µM
CNC(=S)N1N=C(c2ccc(OC)cc2)CC1c1ccc(N(C)C)cc1 (configuration not stated)	RORgamma inh 12.6µM, MCF10A rerep inconclusive, VP16 counter inconclusive
COc1ccccc1C(=O)/C=C/c1ccc(N2CCCCC2)c([N+](=O)[O-])c1	RORgamma inh 5.6µM, IL1B secr inh -109, SW480 rereplic 18µM, MCF10A rerep 6.5µM, VP16 counter 6.3µM

Screens: PubChem BioAssay, National Center for Advancing Translational Sciences (NCATS)
